Source: PubChem BioAssay (NCI)
Compounds without any hit were thinned out: in the full panel of roughly 83,000, 20% have a hit.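 Each cell line was grown in a 96-well plate and treated with one concentration of compound for 48 hours. Values below 10 were considered active.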 Values without a mark were called inactive. The source made the active and inactive calls.

Key:
Experiment in all cases: NCI-60 one-dose screen, 48 h (100 = growth as untreated, 0 = no growth, -100 = all killed)
Details in all cases: 10 µM unless noted
NCI-H23 lung = system: NCI-H23 lung
NCI-H226 lung = system: NCI-H226 lung
HOP-62 NSCLC = system: HOP-62 NSCLC
NCI-H460 lung = system: NCI-H460 lung
HOP-92 NSCLC = system: HOP-92 NSCLC
NCI-H522 lung = system: NCI-H522 lung
A549/ATCC NSCLC = system: A549/ATCC NSCLC
786-0 renal = system: 786-0 renal
COLO 205 colon = system: COLO 205 colon
DU-145 prostate = system: DU-145 prostate
K-562 leukemia = system: K-562 leukemia
MALME-3M melanoma = system: MALME-3M melanoma
MDA-MB-231 breast = system: MDA-MB-231 breast
RXF 393 renal = system: RXF 393 renal
SF-268 CNS = system: SF-268 CNS
SF-539 CNS = system: SF-539 CNS
UACC-257 melanoma = system: UACC-257 melanoma
M14 melanoma = system: M14 melanoma
SF-295 CNS = system: SF-295 CNS
NCI-H322M lung = system: NCI-H322M lung

Compound | growth (NCI-H23 lung) | growth (NCI-H226 lung) [%] | growth (HOP-62 NSCLC) | growth (NCI-H460 lung) | growth (HOP-92 NSCLC) | growth (NCI-H522 lung) | growth (A549/ATCC NSCLC) | growth (786-0 renal) | growth (COLO 205 colon) | growth (DU-145 prostate) | growth (K-562 leukemia) | growth (MALME-3M melanoma) | growth (MDA-MB-231 breast) | growth (RXF 393 renal) | growth (SF-268 CNS) | growth (SF-539 CNS) | growth (UACC-257 melanoma) | growth (M14 melanoma) | growth (SF-295 CNS) | growth (NCI-H322M lung)
CCOC(=O)c1ccc2c(c1)c1c(C)c3cccnc3c(C)c1n2C | 56.7% | 53.1 | 72.7% | 22.5% | 67.9% | 49.1% | 67.7% | 51.3% | 50.3% | 52.7% | 39.5% | 68.7% | 50.7% | 75.6% | 50.9% | 67% | 115% | 53.2% |  | 
COc1ccc(/C=C\c2cc(OC)c(OC)c(OC)c2)cc1OC(=O)c1cccc(Cn2cc(CCOC(=O)c3cccc(Cn4nnc5c4C(=O)c4ccccc4C5=O)c3)nn2)c1 | 33.1% | 58.4 | 14.9% | 5.39% (active) | 52.6% | 6.06% (active) | 17.3% |  | -25.2% (active) | 7.26% (active) | 8.24% (active) | 41.5% | 21.6% | 15.9% | 27.7% | -22.5% (active) | 67.3% | -0.552% (active) | 11% | 
CC(C)(C)N1CCC1C(N)=O (stereo not drawn) | 86% | 118 | 96.8% | 104% | 100% | 172% | 99% | 29.6% | 106% | 108% | 97.7% | 90.3% | 112% | 103% | 102% | 97.7% | 96% | 78.6% | 106% | 
COc1cc([N+](=O)[O-])c2ncccc2c1O | -9.28% (active) |  | 5.92% (active) | 2.09% (active) | 79.4% | 42.5% | -16.5% (active) | 108% | -67.8% (active) | 8.92% (active) | 130% | -25.9% (active) | 98.6% | 93.3% | 88.2% | 24.3% | 48% | -23.9% (active) | 3.61% (active) | 2.58% (active)
Oc1ccccc1/C=N/NC(=S)NC1CC2C=CC1C2 (stereo not drawn) | 56.3% |  | 85.6% | 16.6% | 82.4% | 60.3% | 69.9% | 83.4% | 108% | 88.7% | 33.3% | 102% | 84.2% | 68.3% | 67.8% | 93.8% | 76.8% | 47.7% | 85% | 83.1%
CCCOC(=O)n1cccc1 | 99% |  | 94.3% | 110% | 97% | 112% | 96.8% | 98.5% | 107% | 108% | 115% | 147% | 99% | 102% | 98.4% |  | 102% | 101% | 122% | 135%
CN(C)c1oc(C2OC2c2ccccc2)nc1C#N (stereo not drawn) | 95.2% |  | 75.6% | 109% | 79% | 87.7% | 90.8% | 102% | 94.5% | 107% | 106% | 95.9% | 87.3% | 86.7% | 95.7% | 104% | 83% | 104% | 98.8% | 81.6%
COc1ccc(N=Cc2c(O)ccc3c2oc2cc(Cl)c(O)c(Cl)c23)cc1 | 93.7% |  | 95% | 99.8% | 88.8% | 68.1% | 95.5% | 88.8% | 131% | 125% | 81.1% | 106% | 107% |  | 105% | 96.7% | 76.5% | 94.9% | 115% | 122%
CC(C)C(C(=O)NCCN1CCOCC1)N1C(=O)/C(=C/c2ccc(Br)cc2)SC1=S (stereo not drawn) | 98.4% |  | 104% | 101% | 104% | 95.9% | 102% |  | 111% | 108% | 96% | 106% | 108% | 125% | 94.2% | 98.6% | 106% | 90.7% | 102% | 100%
O=c1ccn(-c2ncnc3nc[nH]c23)cc1 | 92.1% |  | 89.8% | 113% | 72.9% | 80.4% | 35.8% | 97.1% | 101% | 101% | 89.9% | 68.8% | 101% | 79.6% | 95.2% | 96.4% | 3.23% (active) |  | 115% | 97.5%
CCN(CC)c1ccc2[nH]c3c(C(N)=O)cc(=O)c(=O)c=3oc2c1 | -28.2% (active) |  | -11.8% (active) | -31.8% (active) | 26% | -39.7% (active) | -5.31% (active) | 15% | 1.25% (active) | -1.89% (active) | 9.48% (active) | -59.9% (active) | 18% | -24.5% (active) | 10.5% | -28.3% (active) | -29.2% (active) | -7.36% (active) | -9.14% (active) | -9.42% (active)
Oc1ccc(Cl)cc1-c1cc(-c2ccc(F)cc2)n[nH]1 | 53.5% |  | 62.5% | 42.5% | 64.6% |  | 62% | 85.6% | 81.7% | 75.9% | 63.2% | 77.8% | 27.3% | 73.4% | 63.6% | 90.1% | 96.6% | 76.6% | 49.2% | 68.1%
N=C(N)c1ccc(-c2ccc(-c3ccc(-c4cccs4)s3)s2)cc1 | 98.8% |  | 93.8% | 21.7% |  | 100% | 14% | 89.9% | 102% | 90.4% | 58% | 85% | 81.1% | 80.7% | 93.5% | 88.5% | 99.3% | 100% | 101% | 43%
OC(c1cc2cc(Br)ccc2c2cc(Br)ccc12)C1CCCCN1 (stereo not drawn) | -75.4% (active) |  | -84.1% (active) | -71.7% (active) | -88.9% (active) | -86.1% (active) | -81.3% (active) | -41.6% (active) | -89.9% (active) | -93.5% (active) | -72.2% (active) | -57.5% (active) | -73.5% (active) | -94.1% (active) | -84.5% (active) | -82.9% (active) | -82.9% (active) | -75.8% (active) |  | -84.9% (active)
C1=Cc2ccccc2N(c2nnc(-c3ccccc3)o2)c2ccccc21 | 103% |  | 99.5% | 49.8% | 84.7% | 92.8% | 92.6% | 100% | 91.3% | 105% | 67.8% | 109% | 85.5% | 91.1% | 91.7% | 103% | 111% | 100% | 92% | 92.2%
c1ccc(-c2cn(-c3ccccc3)c(-c3ccccc3)n2)cc1 | 77.6% |  | 82% | 89.5% | 69.4% | 73.9% | 48% | 71.5% | 95.2% | 71.4% | -51.5% (active) | 95% | 94.3% | 79.9% | 85.5% | 73.5% | -45.3% (active) |  | 127% | 104%
C/C(=C\c1ccc(OCC(=O)O)c(Cl)c1Cl)[N+](=O)[O-] | 93.2% |  | 100% | 110% | 104% | 83.4% | 93.8% | 117% | 112% | 108% | 88% | 135% | 113% | 136% | 95.2% | 103% | 90.4% | 102% | 116% | 134%
